The supplement of paper PMC10981050
Where a name gives a salt, the structure may show the parent alone.

System: K562
Test: cell viability relative to vehicle control; higher = less cytotoxic
Conditions: 10 µM; SRSF2 genotype: SRSF2 wt/wt
How it was run: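 Four leukaemia lines, as CRISPR-edited mutant clones and isogenic wild-type clones, were tested against Selleck bioactive, kinase and epigenetic probe libraries after removal of identity-inconsistent compounds. Cells were exposed to a single 10 µM dose for 48 h, and CellTiter-Glo luminescence was then read. Viability was calculated relative to the on-plate vehicle control.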

Structure (SMILES)	cell viability [%]
Cc1csc(-c2nnc(Nc3ccc(Oc4ncccc4-c4ccnc(N)n4)cc3)c3ccccc23)c1	81.4
CN1CCC(c2c(O)cc(O)c3c(=O)cc(-c4ccccc4Cl)oc23)C(O)C1 (stereo not given) [Flavopiridol (Alvocidib) HCl]	7.9
Cc1ccc(C(C)C)c(O)c1 [Thymol]	99
CN1CCN(c2ccc(Nc3cc(-c4cccc(-n5ccc6cc(C7CC7)cc(F)c6c5=O)c4CO)cn(C)c3=O)nc2)CC1	29.8
NS(N)(=O)=O [Sulfamide]	108
COc1ccc(Oc2cc(C)c(-c3csc(NC(=O)c4ccncc4)n3)c(C)c2)cc1	36.9
Cc1c(O)c(=O)ccn1C [Deferiprone]	93.6
CCCCCCNC(=O)n1cc(F)c(=O)[nH]c1=O [Carmofur]	82
C[C@@H]1COCCN1c1cc(C2([S@](C)(=N)=O)CC2)nc(-c2cc[nH]c3nccc2-3)n1	15.3
Cc1nc(Nc2cnn(C3CCNCC3)c2)nc2c1N(C)C(=O)c1cc3ccccc3cc1N2C	60.7
CCCOc1ccc2[nH]c(NC(=O)OC)nc2c1 [Oxibendazole]	28
COC1=CC(=O)c2ccccc2C1=O [2-Methoxy-1,4-naphthoquinone]	18.6
CC(=O)c1ccc2c(c1)c1cc(C(C)=O)ccc1n2CCNC(C)C	9.91
CC(C(=O)O)c1ccc2c(c1)CC(=O)c1ccccc1S2 (stereo not given) [Zaltoprofen]	97.7
CC(C)Oc1ccc(C(=O)N[C@H](CNC(=O)CN(C)C)Cc2ccc(-c3cn4cccc([C@H](C)O)c4n3)cc2)cc1Cl	36.2
NC(=O)c1cccc2cn(-c3ccc([C@@H]4CCCNC4)cc3)nc12 [MK-4827(Niraparib) tosylate]	87.5
O=C(O)Cc1ccccc1Nc1c(Cl)cccc1Cl [Diclofenac Sodium]	102
C#CC1(O)CC[C@H]2[C@@H]3CCC4=CC(=O)CC[C@@H]4[C@H]3CC[C@@]21CC (stereo not given in full) [Norgestrel]	97.1
COC(=O)C1=C(C)NC(C)=C(C(=O)OCCN2CCN(C(c3ccccc3)c3ccccc3)CC2)C1c1cccc([N+](=O)[O-])c1 (stereo not given) [Manidipine (Manyper)]	53.3
CN(C)N(C)C(=O)[C@@]1(Cc2ccccc2)CCCN(C(=O)[C@@H](Cc2c[nH]c3ccccc23)NC(=O)C(C)(C)N)C1 [Anamorelin]	80.7

Structure (SMILES)	cell viability [%]
O=C(O)CCCCC(CCSCc1ccccc1)SCc1ccccc1 (stereo not given)	100
COc1ccc(C(=O)C(=O)c2ccc(OC)cc2)cc1	104
CNC(=O)c1cc(Oc2ccc(NC(=O)Nc3ccc(Cl)c(C(F)(F)F)c3)cc2)ccn1 [Sorafenib Tosylate]	11.8
C[C@@H](O)[C@H]1C(=O)N2C(C(=O)O)=C(S[C@@H]3CN[C@H](C(=O)N(C)C)C3)[C@H](C)[C@H]12 [Meropenem]	106
COC(=O)C1=C(C)NC(C)=C(C(=O)OCC(C)C)C1c1ccccc1[N+](=O)[O-] (stereo not given) [Nisoldipine]	80.3
COc1cccc(/C=N/N(C(=O)C(F)(F)F)c2ccc(C)cc2C)c1	99.8
CN(CC(=O)N(Cc1ccc(C2CCCCC2)cc1)c1ccc(C(=O)O)cc1)S(=O)(=O)c1c(F)c(F)c(F)c(F)c1F	7.31
C=CC(=O)Nc1cccc(Oc2nc(Nc3ccc(N4CCN(C)CC4)cc3)ncc2Cl)c1	34.2
CO[C@@]12[C@H](COC(N)=O)C3=C(C(=O)C(C)=C(N)C3=O)N1C[C@@H]1N[C@@H]12 [Mitomycin C]	21
Clc1cccc(-c2nnnn2Cc2cccnc2)c1Cl	106
Cc1cccc(Nc2ccncc2S(=O)(=O)NC(=O)NC(C)C)c1 [Torsemide (Demadex)]	102
O=c1cc(-c2ccc(O)cc2)oc2cc(O)c([C@@H]3O[C@H](CO)[C@@H](O)[C@H](O)[C@H]3O)c(O)c12 [Isovitexin]	98.3
C=C1[C@@H]2CC[C@@H](C2)C1(C)C [Camphene]	106
CN(C)c1cccc(-c2c3c(=O)n(-c4ccccc4Cl)[nH]c3cc(=O)n2C)c1	101
CO[C@H]1C[C@@H]2CC[C@@H](C)[C@@](O)(O2)C(=O)C(=O)N2CCCC[C@H]2C(=O)O[C@H]([C@H](C)C[C@@H]2CC[C@H](n3cnnn3)[C@H](OC)C2)CC(=O)[C@H](C)/C=C(\C)[C@@H](O)[C@@H](OC)C(=O)[C@H](C)C[C@H](C)/C=C/C=C/C=C/1C [Zotarolimus (ABT-578)]	66.1
CCC(=O)OCC(=O)[C@@]1(OC(=O)CC)[C@@H](C)C[C@H]2[C@@H]3CCC4=CC(=O)C=C[C@]4(C)[C@@]3(F)[C@@H](O)C[C@@]21C [Betamethasone Dipropionate (Diprolene)]	98.8
O=C(O)c1cc(I)ccc1NC(=O)[C@H](Cc1ccccc1)NCc1ccccc1	101
C=CC(=O)N1CC[C@@H](Oc2nc(Nc3ccc(N4CCC(N5CCN(C)CC5)CC4)cc3)c(C(N)=O)nc2CC)C1 [ASP8273 (Naquotinib)]	47.1
O=c1c(-c2ccc(O)cc2)coc2c([C@@H]3O[C@H](CO)[C@@H](O)[C@H](O)[C@H]3O)c(O)ccc12 [Puerarin (Kakonein)]	97.2
COc1ccc(-n2nc(C(N)=O)c3c2C(=O)N(c2ccc(N4CCCCC4=O)cc2)CC3)cc1 [Apixaban]	103
